“And” between values parts separate entries of the source, which are not always exact repeats. Equal entries are not always repeated. The source made the active and inactive calls. Unless noted, no rule for the calls is given here.
Legend:
[1] = stimulators of insulin release from INS-1E, primary screen, cell-based, 5 mM glucose, NPC library (AID 1117329;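 active = compound raises insulin release from rat beta cells at 5 mM glucose, no numeric limit stated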); conditions: rat INS-1E insulin secretion, at 10 µM, stronger effect = higher value
[2] = growth inhibition of GSK3B-pretreated HCT116 cells – cell-based, CellTiter-Glo, 0.2 to 20 µM (AID 1117336;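 active = compounds lowering colon cancer cell viability after pretreatment blocking the GSK3B kinase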); conditions: HCT116 viability after GSK3B inhibitor, at 20 µM, stronger effect = higher value
[3] = inhibition of endothelial tube formation, primary screen, imaging, VEGF stimulated, CD31 staining, tube area, NPC library (AID 1117340;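 active = compound that reduces growth-factor-driven endothelial tube area in a mixed cell culture, no cutoff stated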); conditions: VEGF-stimulated ADSC/ECFC co-culture, at 10 µM, stronger effect = higher value
[4] = glucagon-like peptide 1 release enhancers, primary assay, NCI-H716 cell line, NPC library (AID 1117341;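 active = compound raises GLP1 secretion from the human gut endocrine cells, with no numeric limit stated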); conditions: NCI-H716 cells, at 10 µM, stronger effect = higher value
[5] = HCT116 colon cancer cell growth inhibition, primary screen, CellTiter-Glo luminescence, NPC library (AID 1117342;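 active = compounds that lower survival of HCT116 colon cancer cells in the luminescence readout, no numeric limit stated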); conditions: at 20 µM (top of the series)
[6] = CellTiter-Glo luminescent readout of SW480 viability loss, NPC library primary (AID 1117343;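 active = compounds that lower viability of the colon cancer cells in the luminescence readout, with no numeric limit stated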); conditions: CellTiter-Glo luminescence; at 20 µM (top of the series) unless noted
[7] = decreased DLD-1 cellular survival, CellTiter-Glo luminescent readout, NPC compound collection, primary HTS (AID 1117346;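 active = compounds that lower survival of DLD-1 colon cancer cells in the luminescence readout, no cutoff given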); conditions: DLD-1 viability, CellTiter-Glo luminescence; at 20 µM (top of the series)
[8] = stimulators of nuclear beta-catenin in C2C12, primary screen, imaging, WNT3A-conditioned medium, mouse C2C12, NPC library (AID 1117326; in the data active = nuclear beta-catenin stimulation mostly above about 4.2%, no sharp cut-off; inactive = mostly below about 10%); conditions: stronger effect = higher value
[9] = sensitizers of A549 cells to miR-34 induction, primary screen, imaging, A549 dox-inducible miR-34, nuclei and caspase counts (AID 1347080;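 active = compounds whose cell count with miR-34 switched on is under 0.7 times the count with it off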); conditions: A549 miR-34 inducible, Hoechst nuclei count, 48 h
[10] = viability rescue of complex I mutant cybrids, primary screen, cell-based, galactose medium, ATP luminescence (AID 1645843;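 active = z-score of at least 1.8 in each of two replicates, scored against plate mean and spread of sample wells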;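 also: positive z means more ATP and so rescue of galactose-driven cybrid death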); conditions: complex I mutant cybrid cells, 72 h, stronger effect = higher value
[11] = hESC survival regulators, cell-based (AID 493140); conditions: human embryonic stem cell survival screen; stronger effect = higher value;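 also: cells exposed to compounds for four days before counting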
[12] = molecular target: 6-phosphogluconate dehydrogenase, decarboxylating (Homo sapiens) (UniProt P52209); experiment: 6PGD enzyme inhibitors, primary screen, biochemical, human, recombinant enzyme, NADPH absorbance (AID 1159550;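 active = at least 20% inhibition of 6-phosphogluconate dehydrogenase activity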); conditions: recombinant 6PGD, NADPH absorbance 341 nm; at 10 µM; stronger effect = higher value
[13] = modulation of C. elegans fzo-1 (AID 1259413);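 also: fzo-1 mutant C. elegans worms in liquid wells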; conditions: C. elegans fzo-1 modulator screen, mean read-out; stronger effect = higher value
[14] = differential killing of epithelial or mesenchymal cells, primary screen, imaging, PC-3E GFP, TEM4-18 mCherry, co-culture (AID 1345086;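 active = compounds killing one labelled cell type while sparing the other, by normalised counts and ratio limits, not self-fluorescent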;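 as to all read-outs here: cells exposed to compound for 72 h before imaging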;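 as to red/green cell ratio (normalised): normalised mesenchymal count divided by normalised epithelial count so high means epithelial killing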); conditions: imaging cell counts, at 1 µM; for red/green cell ratio (normalised): actives lie on both sides, counts scaled to control wells, 1 = unselective
[15] = survival rescue of mitochondrial mutant cells in low glucose, primary screen, MELAS cybrids, Rieske KO mouse fibroblasts, CellTiter-Glo (AID 1508586;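 active = mean z-score across replicates of 1.96 or higher in either the MELAS or the Rieske mutant cell line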;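 also: z relative to plate mean and SD of compound and empty wells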)
[16] = molecular target: NAD(+) hydrolase SARM1 (Homo sapiens) (UniProt Q6SZW1); experiment: SARM1 TIR NADase inhibitors, cell lysate, NAD-Glo luminescence (AID 1508614;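 active = compound whose remaining NAD level is above about 45 nM, limit read from the data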;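 also: higher remaining NAD means stronger inhibition of SARM1 NADase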); conditions: SAM-TIR HEK293T lysate NADase, at 1 µM, stronger effect = higher value
[17] = molecular target: Mitogen-activated protein kinase 7 (Homo sapiens) (UniProt Q13164); experiment: ERK5 transactivation activators in reporter cells, primary screen, cell-based, HTS (AID 1508626;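 active = luciferase signal above three times the same-plate solvent-only control wells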;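 also: luciferase driven by Gal4-ERK5 fusion binding five Gal4 sites before minimal TATA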); conditions: HeLa Gal4-ERK5 transactivation, 18 h, at 5 µM, stronger effect = higher value
[18] = stronger effect = lower value, cell number ratio, induced over uninduced
[19] = measured here: relative caspase fold change +Dox/-Dox
[20] = measured here: total cells with miR-34 induction, stronger effect = lower value
[21] = measured here: total cells without miR-34 induction
[22] = measured here: epithelial PC-3E GFP cell survival
[23] = measured here: mesenchymal TEM4-18 mCherry cell survival
[24] = MELAS cybrid survival, CellTiter-Glo 48 h, stronger effect = higher value
[25] = Rieske KO mouse fibroblast survival, CellTiter-Glo 72 h

Mitogen-activated protein kinase 7 (Homo sapiens), sequence (Q13164 whole entry, looked up, the tested form may be a part): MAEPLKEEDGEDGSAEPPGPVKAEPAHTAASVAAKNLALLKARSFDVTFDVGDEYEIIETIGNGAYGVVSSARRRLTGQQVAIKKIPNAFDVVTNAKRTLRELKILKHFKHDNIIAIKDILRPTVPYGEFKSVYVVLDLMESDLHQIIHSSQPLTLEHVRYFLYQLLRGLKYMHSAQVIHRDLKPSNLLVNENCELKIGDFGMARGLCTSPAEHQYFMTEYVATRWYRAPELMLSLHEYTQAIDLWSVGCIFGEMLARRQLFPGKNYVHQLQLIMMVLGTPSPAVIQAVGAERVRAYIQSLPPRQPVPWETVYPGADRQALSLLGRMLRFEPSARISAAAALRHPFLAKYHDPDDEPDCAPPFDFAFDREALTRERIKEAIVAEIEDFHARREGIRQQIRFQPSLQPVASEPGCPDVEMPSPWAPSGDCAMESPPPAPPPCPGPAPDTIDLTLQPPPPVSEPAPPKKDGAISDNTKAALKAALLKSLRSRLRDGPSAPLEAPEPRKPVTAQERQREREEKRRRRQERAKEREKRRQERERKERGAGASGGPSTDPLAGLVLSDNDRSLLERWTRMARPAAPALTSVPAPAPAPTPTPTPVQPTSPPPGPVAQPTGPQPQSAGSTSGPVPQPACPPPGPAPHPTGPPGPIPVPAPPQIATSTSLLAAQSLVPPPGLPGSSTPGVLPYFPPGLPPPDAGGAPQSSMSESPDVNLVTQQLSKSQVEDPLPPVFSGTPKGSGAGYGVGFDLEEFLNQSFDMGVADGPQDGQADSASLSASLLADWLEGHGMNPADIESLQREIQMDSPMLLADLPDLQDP
NAD(+) hydrolase SARM1 (Homo sapiens), sequence (Q6SZW1 whole entry, looked up, the tested form may be a part): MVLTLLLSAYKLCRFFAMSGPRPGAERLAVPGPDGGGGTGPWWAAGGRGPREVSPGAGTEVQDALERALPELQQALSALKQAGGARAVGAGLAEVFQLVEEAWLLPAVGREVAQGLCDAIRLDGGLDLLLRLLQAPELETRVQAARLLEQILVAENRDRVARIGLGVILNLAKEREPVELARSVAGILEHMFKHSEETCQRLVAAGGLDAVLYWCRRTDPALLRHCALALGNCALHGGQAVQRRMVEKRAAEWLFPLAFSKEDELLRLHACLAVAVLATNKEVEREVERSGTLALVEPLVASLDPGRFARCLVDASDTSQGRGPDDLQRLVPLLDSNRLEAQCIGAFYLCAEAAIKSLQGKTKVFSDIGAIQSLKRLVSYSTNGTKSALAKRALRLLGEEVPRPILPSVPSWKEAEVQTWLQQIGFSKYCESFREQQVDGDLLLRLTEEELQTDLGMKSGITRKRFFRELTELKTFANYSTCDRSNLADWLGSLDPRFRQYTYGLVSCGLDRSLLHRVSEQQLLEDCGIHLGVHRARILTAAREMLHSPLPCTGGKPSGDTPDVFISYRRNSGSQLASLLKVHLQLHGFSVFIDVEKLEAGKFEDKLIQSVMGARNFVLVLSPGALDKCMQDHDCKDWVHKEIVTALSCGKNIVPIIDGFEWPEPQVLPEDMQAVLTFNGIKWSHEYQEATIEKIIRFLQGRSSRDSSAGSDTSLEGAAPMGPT
6-phosphogluconate dehydrogenase, decarboxylating (Homo sapiens), sequence (P52209 whole entry, looked up): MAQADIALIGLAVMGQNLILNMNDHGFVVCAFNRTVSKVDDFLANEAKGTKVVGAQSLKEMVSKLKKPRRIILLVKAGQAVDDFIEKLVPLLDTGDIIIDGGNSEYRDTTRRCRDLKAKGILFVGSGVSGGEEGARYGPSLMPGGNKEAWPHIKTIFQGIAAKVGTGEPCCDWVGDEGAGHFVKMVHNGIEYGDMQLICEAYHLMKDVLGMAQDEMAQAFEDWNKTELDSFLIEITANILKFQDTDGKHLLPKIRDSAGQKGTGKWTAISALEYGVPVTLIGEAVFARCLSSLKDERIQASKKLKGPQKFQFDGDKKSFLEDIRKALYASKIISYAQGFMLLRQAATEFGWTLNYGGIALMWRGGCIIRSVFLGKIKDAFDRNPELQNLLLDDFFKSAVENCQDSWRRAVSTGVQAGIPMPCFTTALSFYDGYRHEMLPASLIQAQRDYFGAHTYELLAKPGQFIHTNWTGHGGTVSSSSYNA

CO[C@]1(NC(=O)CSC(F)F)C(=O)N2C(C(=O)O)=C(CSc3nnnn3CCO)CO[C@H]21
inactive: insulin secretion stimulation [1] 0.75% | viability decrease [2] 11.4% | tube area decrease [3] 7.5% | GLP1 secretion stimulation [4] 4% | inhibition of viability [5] -0.4% | viability decrease (inhibition) [6] -2.1% | viability decrease (inhibition) [7] -3.6%

C[C@@H](C1=C(CCN(C)C)Cc2ccccc21)c1ccccn1
active: viability decrease (inhibition) [6] 63.6%
0.633: fold change [9, 19]
7800: cell count [9, 20]
8.1%: nuclear beta-catenin stimulation ([8]; stimulation, at 2 µM)
inactive: nuclear beta-catenin stimulation ([8]; at 10 µM) -0.2% | viability decrease [2] 37.5% | inhibition of viability [5] -11.9% | viability decrease (inhibition) [7] -48.2% | fold change [9, 18] 0.916 | z-score [10] -0.445
8520: cell count [9, 21]

O=C(CCCN1CCC(O)(c2ccc(Cl)cc2)CC1)c1ccc(F)cc1
inactive: survival [11] 6.08 | insulin secretion stimulation [1] 10.8% | tube area decrease [3] -3.9% | GLP1 secretion stimulation [4] 7.5% | viability decrease (inhibition) [7] 35.5% | inhibition [12] -6.6% | mean signal [13] 271 | red/green cell ratio (normalised) [14] 0.92 | z-score [15, 24] -0.322 and 0.952 and 0.0534 | remaining NAD [16] 10 nM | luciferase signal [17] 40 AU
0.87: normalised cell number [14, 22]
-0.84 and 0.343 and 0.587: z-score [15, 25]
active: viability decrease [2] 75.7% | inhibition of viability [5] 63.5% | viability decrease (inhibition) [6] 66.8%
0.8: normalised cell number [14, 23]

Cc1cc(NS(=O)(=O)c2ccc(N)cc2)no1
1.32: normalised cell number [14, 23]
1.05: normalised cell number [14, 22]
inactive: survival [11] 30.6 | insulin secretion stimulation [1] -2.1% | viability decrease [2] 1.7% | tube area decrease [3] 1.9% | GLP1 secretion stimulation [4] 1.9% | inhibition of viability [5] -6.5% | viability decrease (inhibition) [6] -7.9% | viability decrease (inhibition) [7] 3.95% | inhibition [12] 11.1% | mean signal [13] 252 | red/green cell ratio (normalised) [14] 1.25 | z-score [15, 24] -0.296 and -0.181 | remaining NAD [16] 10 nM | luciferase signal [17] 64 AU | z-score [10] 0.255
-0.35 and -0.048: z-score [15, 25]

CN/C(=C\[N+](=O)[O-])NCCSCc1ccc(CN(C)C)o1
inactive: survival [11] 19.6 | insulin secretion stimulation [1] -1% | viability decrease [2] -7.5% | tube area decrease [3] 7% | GLP1 secretion stimulation [4] -1.4% | inhibition of viability [5] 2.23% | viability decrease (inhibition) [6] -25.8% | viability decrease (inhibition) [7] -22.7% | inhibition [12] -3.38% | mean signal [13] 267 | red/green cell ratio (normalised) [14] 1.01 | fold change [9, 18] 0.934 and 0.989 and 0.926 | remaining NAD [16] 10 nM | luciferase signal [17] 28 AU | z-score [10] 0.37 and -0.285
11300 and 10400 and 13000: cell count [9, 21]
10600 and 10300 and 12000: cell count [9, 20]
1.04: normalised cell number [14, 23]
1.03: normalised cell number [14, 22]
0.757 and 2.23 and 4.08: fold change [9, 19]

Source: PubChem BioAssay
